Experimental findings from PMC7862700, “An all-to-all approach to the identification of sequence-specific readers for epigenetic DNA modifications on cytosine” are described below.

What all share (assay): DAPPL (digital affinity profiling via proximity ligation, sequencing); 10 mM Tris-HCl pH 7.5, 50 mM NaCl, 1 mM DTT, 4% glycerol, room temperature, 30 min; GST-TFs on glutathione beads, 16-mer random dsDNA library, 0.1% formaldehyde crosslink after washing; high values mean tight binding
Common to all, as to settings: protein: recombinant; tags: N-terminal GST; dsDNA, one strand shown

The target of experiment [1] is T1, FLI1 (Homo sapiens, UniProt Q01543 1-452).
T1 sequence: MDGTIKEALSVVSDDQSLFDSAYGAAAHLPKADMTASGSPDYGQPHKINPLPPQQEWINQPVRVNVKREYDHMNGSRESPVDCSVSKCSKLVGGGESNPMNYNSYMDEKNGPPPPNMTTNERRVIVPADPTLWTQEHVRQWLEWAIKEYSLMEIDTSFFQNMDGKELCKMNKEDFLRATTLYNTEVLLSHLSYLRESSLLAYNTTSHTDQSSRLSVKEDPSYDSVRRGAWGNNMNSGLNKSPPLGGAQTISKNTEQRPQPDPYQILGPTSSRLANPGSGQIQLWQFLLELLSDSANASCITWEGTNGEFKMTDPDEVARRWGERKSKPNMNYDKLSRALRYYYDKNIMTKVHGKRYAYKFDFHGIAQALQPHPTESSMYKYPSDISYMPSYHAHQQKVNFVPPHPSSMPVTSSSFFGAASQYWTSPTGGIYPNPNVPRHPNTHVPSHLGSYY
Put shortly:
(§1)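 Sequencing on an Illumina NextSeq500 followed washing, crosslinking with 0.1% formaldehyde, proximity ligation (BsaI/T4 ligase, 1 h, 37 °C) and PCR amplification of pools that had been incubated for 30 min at room temperature with 200 nmole of a random double-stranded 16-mer DNA library in Tris/NaCl/DTT/glycerol buffer. Each pool held DNA-barcoded human transcription factors, expressed in yeast as GST fusions and captured on glutathione beads, plus a tag-only sample. Binding signal is a hexamer's read frequency for a factor divided by its frequency in the tag-only sample.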

For experiment [2], the target named is T2, ELK1 (Homo sapiens, UniProt P19419 1-428).
T2 sequence: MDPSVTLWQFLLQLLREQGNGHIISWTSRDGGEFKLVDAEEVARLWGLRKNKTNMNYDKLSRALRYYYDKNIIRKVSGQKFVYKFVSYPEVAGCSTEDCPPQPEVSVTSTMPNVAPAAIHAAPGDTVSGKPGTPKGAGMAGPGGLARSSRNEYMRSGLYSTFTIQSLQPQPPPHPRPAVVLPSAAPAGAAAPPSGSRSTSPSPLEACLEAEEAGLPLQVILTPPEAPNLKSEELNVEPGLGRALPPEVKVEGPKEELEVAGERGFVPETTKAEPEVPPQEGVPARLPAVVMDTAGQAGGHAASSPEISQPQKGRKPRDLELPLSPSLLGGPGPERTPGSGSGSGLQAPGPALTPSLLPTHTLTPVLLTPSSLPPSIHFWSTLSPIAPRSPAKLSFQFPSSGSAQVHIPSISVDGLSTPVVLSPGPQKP
Put shortly: as §1

For experiment [3], the target named is T3, GABPA (Homo sapiens, UniProt Q06546 1-454).
T3 sequence: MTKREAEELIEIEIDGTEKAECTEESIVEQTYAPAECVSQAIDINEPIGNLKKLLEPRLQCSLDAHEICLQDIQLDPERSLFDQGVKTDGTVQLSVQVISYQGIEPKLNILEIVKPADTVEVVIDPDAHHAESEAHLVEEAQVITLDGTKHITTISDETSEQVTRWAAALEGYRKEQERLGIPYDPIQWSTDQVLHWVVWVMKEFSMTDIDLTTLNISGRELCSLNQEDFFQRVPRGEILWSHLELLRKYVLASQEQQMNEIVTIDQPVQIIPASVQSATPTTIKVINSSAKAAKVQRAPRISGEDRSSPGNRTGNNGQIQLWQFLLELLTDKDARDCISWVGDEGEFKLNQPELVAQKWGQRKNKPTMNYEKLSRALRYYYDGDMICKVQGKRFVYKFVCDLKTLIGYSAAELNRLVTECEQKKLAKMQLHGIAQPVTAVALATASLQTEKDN
The gist of the method:
as §1

In experiment [4] the target is T4, ERG (Homo sapiens, UniProt P11308 1-479).
T4 sequence: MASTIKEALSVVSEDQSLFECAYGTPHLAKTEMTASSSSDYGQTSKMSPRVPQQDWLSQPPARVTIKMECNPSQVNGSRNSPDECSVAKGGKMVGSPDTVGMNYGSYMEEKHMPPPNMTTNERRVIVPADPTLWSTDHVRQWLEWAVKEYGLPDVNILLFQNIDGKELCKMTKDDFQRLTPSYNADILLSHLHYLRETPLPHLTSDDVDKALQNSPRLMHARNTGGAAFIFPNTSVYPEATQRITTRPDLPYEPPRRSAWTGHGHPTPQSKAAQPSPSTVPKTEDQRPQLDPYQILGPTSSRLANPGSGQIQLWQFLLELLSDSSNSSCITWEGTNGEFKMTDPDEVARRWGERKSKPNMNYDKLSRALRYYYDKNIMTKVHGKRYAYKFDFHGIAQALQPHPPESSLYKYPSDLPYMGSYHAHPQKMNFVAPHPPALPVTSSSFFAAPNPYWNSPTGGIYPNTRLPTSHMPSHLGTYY
Put shortly: as §1

In experiment [5] the target is ELF1 (Homo sapiens, UniProt P32519 1-619). The gist of the method: as §1
Chain of ELF1 (P32519 whole entry): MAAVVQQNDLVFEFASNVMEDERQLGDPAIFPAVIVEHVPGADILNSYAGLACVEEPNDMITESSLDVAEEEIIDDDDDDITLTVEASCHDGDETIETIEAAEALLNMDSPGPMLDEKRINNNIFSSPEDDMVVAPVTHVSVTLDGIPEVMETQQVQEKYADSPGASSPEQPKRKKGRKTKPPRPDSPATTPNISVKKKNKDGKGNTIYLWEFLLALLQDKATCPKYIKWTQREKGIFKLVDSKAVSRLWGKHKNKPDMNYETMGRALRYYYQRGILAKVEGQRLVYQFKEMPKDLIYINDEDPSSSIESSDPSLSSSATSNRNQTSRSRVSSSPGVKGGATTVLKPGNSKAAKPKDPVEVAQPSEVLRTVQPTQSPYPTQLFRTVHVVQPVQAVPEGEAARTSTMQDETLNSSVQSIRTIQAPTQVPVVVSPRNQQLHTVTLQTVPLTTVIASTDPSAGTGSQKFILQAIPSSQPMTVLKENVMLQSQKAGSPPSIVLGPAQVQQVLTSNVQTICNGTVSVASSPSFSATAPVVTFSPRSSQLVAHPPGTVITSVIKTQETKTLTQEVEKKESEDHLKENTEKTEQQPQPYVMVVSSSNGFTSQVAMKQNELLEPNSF
Experiment [6] has as its target T5, EHF (Homo sapiens, UniProt Q9NZC4 1-300).
T5 sequence: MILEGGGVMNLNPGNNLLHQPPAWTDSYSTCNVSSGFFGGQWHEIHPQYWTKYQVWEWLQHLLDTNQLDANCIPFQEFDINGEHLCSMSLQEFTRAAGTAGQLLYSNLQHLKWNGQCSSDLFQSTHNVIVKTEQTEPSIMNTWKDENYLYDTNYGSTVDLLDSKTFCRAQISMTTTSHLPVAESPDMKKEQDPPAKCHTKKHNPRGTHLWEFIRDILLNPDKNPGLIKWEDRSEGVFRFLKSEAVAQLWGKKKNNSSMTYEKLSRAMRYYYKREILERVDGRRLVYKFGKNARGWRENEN
Put shortly: as §1

For experiment [7], the target named is SPIB (Homo sapiens, UniProt Q01892 1-262). Put shortly:
as §1

Experiment [8] concerns the target T6, ELK3 (Homo sapiens, UniProt P41970 1-407).
T6 sequence: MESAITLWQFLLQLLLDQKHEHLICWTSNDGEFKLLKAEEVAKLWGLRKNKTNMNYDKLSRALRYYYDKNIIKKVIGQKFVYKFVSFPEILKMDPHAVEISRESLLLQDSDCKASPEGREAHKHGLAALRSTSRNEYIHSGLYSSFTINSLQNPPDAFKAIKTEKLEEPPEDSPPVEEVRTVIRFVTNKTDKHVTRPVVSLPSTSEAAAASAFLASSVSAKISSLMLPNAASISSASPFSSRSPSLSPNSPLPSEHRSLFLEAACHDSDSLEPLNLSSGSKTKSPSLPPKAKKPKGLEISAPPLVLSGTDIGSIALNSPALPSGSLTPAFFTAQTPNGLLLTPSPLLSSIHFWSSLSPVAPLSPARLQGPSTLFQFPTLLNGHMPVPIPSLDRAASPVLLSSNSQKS
Put shortly: as §1

For experiment [9], the target named is T7, FEV (Homo sapiens, UniProt Q99581 1-238).
T7 sequence: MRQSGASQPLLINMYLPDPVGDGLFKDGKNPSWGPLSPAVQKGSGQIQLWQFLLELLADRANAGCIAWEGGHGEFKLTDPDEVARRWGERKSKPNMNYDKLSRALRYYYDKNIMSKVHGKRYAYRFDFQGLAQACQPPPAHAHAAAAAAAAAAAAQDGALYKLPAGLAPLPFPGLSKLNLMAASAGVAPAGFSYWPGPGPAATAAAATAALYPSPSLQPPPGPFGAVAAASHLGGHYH
The gist of the method: as §1

The target in experiment [10] is ETV5 (Homo sapiens, UniProt P41161 1-510). Put shortly: as §1
Chain of ETV5 (P41161 whole entry): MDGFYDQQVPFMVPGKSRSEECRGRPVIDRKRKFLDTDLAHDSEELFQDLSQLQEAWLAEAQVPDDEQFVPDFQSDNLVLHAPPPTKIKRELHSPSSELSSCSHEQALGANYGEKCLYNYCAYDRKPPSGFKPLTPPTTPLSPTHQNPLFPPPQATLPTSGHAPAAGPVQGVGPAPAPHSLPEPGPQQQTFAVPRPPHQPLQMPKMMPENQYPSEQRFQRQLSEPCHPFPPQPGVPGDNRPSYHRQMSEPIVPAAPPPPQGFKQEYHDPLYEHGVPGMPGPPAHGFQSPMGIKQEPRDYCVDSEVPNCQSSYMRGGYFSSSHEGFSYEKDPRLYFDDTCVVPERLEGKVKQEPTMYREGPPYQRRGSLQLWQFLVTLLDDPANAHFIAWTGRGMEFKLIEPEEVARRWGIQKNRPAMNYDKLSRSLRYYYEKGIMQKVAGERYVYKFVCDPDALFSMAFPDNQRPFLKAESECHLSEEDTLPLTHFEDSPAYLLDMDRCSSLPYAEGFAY
In experiment [11] the target is T8, SPIC (Homo sapiens, UniProt Q8N5J4 1-248).
T8 sequence: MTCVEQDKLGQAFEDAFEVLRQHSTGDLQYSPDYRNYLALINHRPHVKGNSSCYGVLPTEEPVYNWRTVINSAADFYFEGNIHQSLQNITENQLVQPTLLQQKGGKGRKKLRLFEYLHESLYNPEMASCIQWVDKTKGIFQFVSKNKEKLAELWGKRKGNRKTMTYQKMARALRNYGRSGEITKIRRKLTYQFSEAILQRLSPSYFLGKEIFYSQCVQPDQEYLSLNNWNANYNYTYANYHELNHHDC
The gist of the method:
as §1

For experiment [12], the target named is ELF4 (Homo sapiens, UniProt Q99607 1-663). The gist of the method: as §1
Chain of ELF4 (Q99607 whole entry): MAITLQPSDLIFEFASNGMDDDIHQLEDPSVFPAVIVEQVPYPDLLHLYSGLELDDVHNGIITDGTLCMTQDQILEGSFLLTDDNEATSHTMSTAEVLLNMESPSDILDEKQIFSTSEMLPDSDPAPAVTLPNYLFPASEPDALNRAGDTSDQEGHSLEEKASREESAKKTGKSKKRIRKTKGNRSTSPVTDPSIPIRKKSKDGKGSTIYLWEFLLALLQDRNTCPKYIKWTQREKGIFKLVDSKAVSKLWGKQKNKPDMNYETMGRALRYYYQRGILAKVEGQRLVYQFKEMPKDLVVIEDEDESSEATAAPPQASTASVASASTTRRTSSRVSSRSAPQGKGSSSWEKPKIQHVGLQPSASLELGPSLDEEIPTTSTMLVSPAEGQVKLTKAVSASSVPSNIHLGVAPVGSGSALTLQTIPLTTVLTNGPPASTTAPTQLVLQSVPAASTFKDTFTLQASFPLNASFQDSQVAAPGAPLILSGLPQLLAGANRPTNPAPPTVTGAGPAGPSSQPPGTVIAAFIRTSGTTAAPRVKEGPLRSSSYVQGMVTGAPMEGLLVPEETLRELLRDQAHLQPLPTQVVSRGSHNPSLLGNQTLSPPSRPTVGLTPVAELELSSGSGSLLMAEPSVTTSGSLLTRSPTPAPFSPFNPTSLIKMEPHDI
Experiment [13] has as its target ETV1 (Homo sapiens, UniProt P50549 1-477). The gist of the method:
as §1

The target in experiment [14] is T9, ERF (Homo sapiens, UniProt P50548 1-548).
T9 sequence: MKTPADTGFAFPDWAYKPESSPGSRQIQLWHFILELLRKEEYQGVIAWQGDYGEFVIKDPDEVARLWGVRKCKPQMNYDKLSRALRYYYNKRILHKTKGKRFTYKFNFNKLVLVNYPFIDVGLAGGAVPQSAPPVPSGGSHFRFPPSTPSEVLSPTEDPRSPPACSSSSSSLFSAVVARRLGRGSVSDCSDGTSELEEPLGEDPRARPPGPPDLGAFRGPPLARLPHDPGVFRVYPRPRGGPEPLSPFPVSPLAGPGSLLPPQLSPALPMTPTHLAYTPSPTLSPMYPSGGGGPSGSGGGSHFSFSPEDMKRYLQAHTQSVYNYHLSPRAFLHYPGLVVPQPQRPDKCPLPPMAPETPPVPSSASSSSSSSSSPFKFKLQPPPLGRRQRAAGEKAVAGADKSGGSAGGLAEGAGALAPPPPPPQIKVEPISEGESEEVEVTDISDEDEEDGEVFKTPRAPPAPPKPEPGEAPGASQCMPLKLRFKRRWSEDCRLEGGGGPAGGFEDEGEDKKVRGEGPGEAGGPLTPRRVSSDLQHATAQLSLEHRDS
Put shortly: as §1

Experiment [15] has as its target T10, ETV3L (Homo sapiens, UniProt Q6ZN32 1-361).
T10 sequence: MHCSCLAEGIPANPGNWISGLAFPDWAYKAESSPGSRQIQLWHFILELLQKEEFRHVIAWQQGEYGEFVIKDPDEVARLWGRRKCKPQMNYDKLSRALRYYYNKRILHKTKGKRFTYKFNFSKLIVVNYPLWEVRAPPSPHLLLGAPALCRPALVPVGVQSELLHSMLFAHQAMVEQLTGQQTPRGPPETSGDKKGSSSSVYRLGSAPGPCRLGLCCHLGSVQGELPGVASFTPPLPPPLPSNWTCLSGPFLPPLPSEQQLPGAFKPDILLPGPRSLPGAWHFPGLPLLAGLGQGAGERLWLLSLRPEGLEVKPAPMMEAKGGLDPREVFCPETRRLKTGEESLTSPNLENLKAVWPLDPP
Put shortly:
as §1

Experiment [16] concerns the target T11, ETS2 (Homo sapiens, UniProt P15036 1-469).
T11 sequence: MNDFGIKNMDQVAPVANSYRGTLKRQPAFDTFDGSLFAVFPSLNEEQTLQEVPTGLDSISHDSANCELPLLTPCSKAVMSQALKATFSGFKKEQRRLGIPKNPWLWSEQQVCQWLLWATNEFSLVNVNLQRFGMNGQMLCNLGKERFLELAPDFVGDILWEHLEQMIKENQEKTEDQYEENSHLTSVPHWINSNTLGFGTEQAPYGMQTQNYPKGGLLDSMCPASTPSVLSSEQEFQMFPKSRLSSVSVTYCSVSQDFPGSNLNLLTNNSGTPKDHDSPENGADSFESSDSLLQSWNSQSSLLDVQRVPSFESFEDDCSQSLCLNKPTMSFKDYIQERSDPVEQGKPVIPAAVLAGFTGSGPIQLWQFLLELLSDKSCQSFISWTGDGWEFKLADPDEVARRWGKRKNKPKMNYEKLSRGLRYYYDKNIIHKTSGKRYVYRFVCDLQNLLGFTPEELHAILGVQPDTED
The gist of the method: as §1

Experiment [17] concerns the target T12, ETV3 (Homo sapiens, UniProt P41162-2 1-143).
T12 sequence: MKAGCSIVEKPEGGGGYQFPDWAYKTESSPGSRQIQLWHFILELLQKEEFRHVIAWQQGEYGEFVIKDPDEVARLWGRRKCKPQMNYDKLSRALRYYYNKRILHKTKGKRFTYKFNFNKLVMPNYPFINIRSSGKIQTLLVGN
The gist of the method:
as §1

The target of experiment [18] is ETV6 (Homo sapiens, UniProt P41212 1-452). The gist of the method: as §1
Chain of ETV6 (P41212 whole entry): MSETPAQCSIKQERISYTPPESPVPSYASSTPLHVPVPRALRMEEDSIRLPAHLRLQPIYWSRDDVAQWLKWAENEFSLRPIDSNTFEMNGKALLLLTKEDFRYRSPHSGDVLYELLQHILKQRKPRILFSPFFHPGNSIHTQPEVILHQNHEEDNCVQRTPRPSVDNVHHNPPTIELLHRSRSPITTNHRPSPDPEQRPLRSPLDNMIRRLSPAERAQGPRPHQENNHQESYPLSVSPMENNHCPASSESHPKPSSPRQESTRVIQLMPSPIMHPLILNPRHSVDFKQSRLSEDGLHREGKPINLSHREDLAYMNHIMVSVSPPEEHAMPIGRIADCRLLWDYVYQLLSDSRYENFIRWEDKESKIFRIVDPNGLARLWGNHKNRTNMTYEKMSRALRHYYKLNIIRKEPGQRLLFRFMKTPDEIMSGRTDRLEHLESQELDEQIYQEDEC

Chain of SPIB (Q01892 whole entry): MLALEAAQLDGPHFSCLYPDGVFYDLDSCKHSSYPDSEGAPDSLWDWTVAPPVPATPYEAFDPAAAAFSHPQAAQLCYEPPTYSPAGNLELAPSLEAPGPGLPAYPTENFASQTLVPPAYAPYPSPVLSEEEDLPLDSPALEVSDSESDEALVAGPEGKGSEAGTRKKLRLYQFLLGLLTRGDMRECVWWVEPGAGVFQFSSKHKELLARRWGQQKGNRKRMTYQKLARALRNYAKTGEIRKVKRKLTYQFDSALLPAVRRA
Chain of ETV1 (P50549 whole entry): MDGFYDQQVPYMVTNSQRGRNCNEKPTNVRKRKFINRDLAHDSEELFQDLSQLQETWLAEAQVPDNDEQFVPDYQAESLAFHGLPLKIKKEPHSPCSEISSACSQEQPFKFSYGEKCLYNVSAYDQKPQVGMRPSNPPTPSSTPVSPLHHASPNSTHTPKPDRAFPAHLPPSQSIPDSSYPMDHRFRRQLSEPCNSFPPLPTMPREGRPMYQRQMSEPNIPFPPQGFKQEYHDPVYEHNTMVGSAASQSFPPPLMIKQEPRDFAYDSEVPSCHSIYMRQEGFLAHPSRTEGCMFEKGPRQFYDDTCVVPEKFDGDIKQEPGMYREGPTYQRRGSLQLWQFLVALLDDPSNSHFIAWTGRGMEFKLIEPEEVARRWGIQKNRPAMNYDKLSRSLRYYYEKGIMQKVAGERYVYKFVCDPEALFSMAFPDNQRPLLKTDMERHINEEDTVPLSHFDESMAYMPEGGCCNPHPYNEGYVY

Consider CCACAC, for which the binding signal in experiment [1] is 1.07 fold enrichment (6-mer frequency, TF over GST control); in experiment [2], 1.07 fold enrichment (6-mer frequency, TF over GST control); in experiment [3], 1.1 fold enrichment (6-mer frequency, TF over GST control); in experiment [4] it was 1.07 fold enrichment (6-mer frequency, TF over GST control); in [5], 1.12 fold enrichment (6-mer frequency, TF over GST control); in [6] it was 1.12 fold enrichment (6-mer frequency, TF over GST control). For the same sequence, the binding signal in [7] is 1.04 fold enrichment (6-mer frequency, TF over GST control); in experiment [8], 1.11 fold enrichment (6-mer frequency, TF over GST control); in experiment [9], 1.11 fold enrichment (6-mer frequency, TF over GST control); in experiment [10], 1.11 fold enrichment (6-mer frequency, TF over GST control); in experiment [11] it was 1.18 fold enrichment (6-mer frequency, TF over GST control); in experiment [12], 1.1 fold enrichment (6-mer frequency, TF over GST control). Further, the binding signal in experiment [13] was 1.1 fold enrichment (6-mer frequency, TF over GST control); in experiment [14], 1.08 fold enrichment (6-mer frequency, TF over GST control); in [15] it was 1.11 fold enrichment (6-mer frequency, TF over GST control); in experiment [16], 1.03 fold enrichment (6-mer frequency, TF over GST control); in experiment [17], 1 fold enrichment (6-mer frequency, TF over GST control); in experiment [18], 1.02 fold enrichment (6-mer frequency, TF over GST control).
